Methyltransferases = Primary Screen for Target Class Profiling of Small Molecule Inhibitors of Methyltransferases; calls only at 40 µM; AID 1745853, 2022; purified enzyme, MTase-Glo SAH luminescence; hits give low values; 3.9% of 25,000 active; call rule not given here
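Each enzyme was assayed with SAM and its substrate. SAH formation detected by MTase-Glo luminescence; single-point 40 uM screen[…].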
Numbers without * were called inactive; ! = not active in a repeat. This excerpt belongs to a sample that is enriched for hits. On the % scale 0 is the no-effect control and ±100 the full control effect.

Results for NC(=O)N1CCC(CC(=O)N2CCC(C3c4ncc(Br)cc4CCc4cc(Cl)cc(Br)c43)CC2)CC1 (stereo not drawn) ?
Methyltransferases: active

Results for C[C@@H]1C[C@H](C)CN(CCC(=O)Nc2ccc(Br)cc2)C1 ?
Methyltransferases: inactive

What do the screens show for `Cc1cc(Cl)ccc1NC(=O)c1cc2n(n1)CC(C)(C(=O)NC1CCCCC1)N(C)C2=O` (stereo not drawn)?
Methyltransferases: inactive

What do the screens show for `C=C(C)C(=O)OC1CC2(C)OC(=CC2=O)C(=C)CC2OC(=O)C(COC)C12` (stereo not drawn)?
Methyltransferases: active

What do the screens show for `CCOc1ccc(CCNC(=O)c2cc3n(n2)CC(C)(C(=O)NC2CCCCCC2)N(C)C3=O)cc1` (stereo not drawn)?
Methyltransferases: inactive

How did Cc1ncccc1C(=O)N1CC[C@@H]2COCCN(Cc3ccncc3)[C@@H]2C1 do in these assays?
Methyltransferases: inactive

What do the screens show for `Nc1nc(F)nc2c1ncn2[C@@H]1O[C@H](CO)[C@@H](O)[C@@H]1O`?
Methyltransferases: inactive

What do the screens show for `CC(C)(C)Cn1c(N)nc2ccc(-c3[nH]c(C(C)(C)C)nc3-c3ccc(F)cc3)nc21`?
Methyltransferases: active

Results for Nc1nc(Nc2ccc3c(c2)CCC(N2CCCC2)CC3)nn1-c1cc2c(nn1)-c1ccccc1CCC2 (stereo not drawn) ?
Methyltransferases: active

What do the screens show for `CCCn1c(=O)c2ccc(C(=O)NCC(C)C)cc2n2c(=O)n(CC(=O)NC(C)(C)C)nc12`?
Methyltransferases: inactive

What do the screens show for `CCn1nccc1C(=O)N1CC[C@H](n2c(=O)n(C)c3cccnc32)C1`?
Methyltransferases: inactive

How did CC1(C(=O)NC2CCCCC2)Cn2c(cc3ccccc32)C(=O)N1Cc1cccc(F)c1 (stereo not drawn) do in these assays?
Methyltransferases: inactive

How did Cc1cc(NC(=O)N2CCn3cccc3C2Cc2ccccc2)ccc1Br (stereo not drawn) do in these assays?
Methyltransferases: inactive

How did CCOC(=O)c1sc(NC(=O)[C@H](C(C)C)n2c(=O)[nH]c3ccccc3c2=O)nc1C do in these assays?
Methyltransferases: inactive

Results for OCC(O)c1cc2n(n1)CCN(Cc1ccccc1Cn1cccn1)C2 (stereo not drawn) ?
Methyltransferases: inactive

Results for CC(c1ccccn1)N(C)Cc1ccc(S(C)(=O)=O)cc1 (stereo not drawn) ?
Methyltransferases: inactive

Results for CCCn1c(=O)c2ccc(C(=O)NC(C)C)cc2n2c(=O)n(CC(=O)c3ccc(OC)cc3)nc12 ?
Methyltransferases: inactive

What do the screens show for `CCC(C)NC(=O)c1ccc2c(=O)n(Cc3ccccc3)c3nn(CC(=O)NC(C)(C)C)c(=O)n3c2c1` (stereo not drawn)?
Methyltransferases: inactive

How did O=C(NCC(=O)N1CCOCC1)c1cccc(-c2ccsc2)c1 do in these assays?
Methyltransferases: inactive

Results for Cc1noc(C)c1-c1nccc2c(=O)cc(-c3ccccn3)oc12 ?
Methyltransferases: inactive

How did CN(CCCN1C(=O)c2cc3occc3n2CC1(C)C(=O)NC1CCCCCCC1)C1CCCCC1 (stereo not drawn) do in these assays?
Methyltransferases: inactive

Results for CCCn1c(=O)c2ccc(C(=O)NC3CCCCC3)cc2n2c(=O)n(CC(=O)N(C)c3ccccc3)nc12 ?
Methyltransferases: inactive

How did COc1ccc(-c2n[nH]n3c2nc(=O)c2ccc(C(=O)NCc4ccccc4F)cc23)cc1 do in these assays?
Methyltransferases: inactive

Results for C/C=C/C=C/C=C/C(=O)O[C@@H]1[C@@H](OC)C2=C(C(=O)N(C(CCC(=O)O)C(=O)O)C2)[C@@]2(C)CCCC(C)(C)[C@H]12 (stereo partly drawn) ?
Methyltransferases: inactive

What do the screens show for `COc1cccc(CNC(=O)c2ncn3c2C(=O)N(C2CC2)C(C)(C(=O)NCc2cccc(C)c2)C3)c1` (stereo not drawn)?
Methyltransferases: inactive

What do the screens show for `C=CC(=O)Nc1ccc2ncnc(Nc3cccc(Br)c3)c2c1`?
Methyltransferases: active

Results for C[C@@]1(O)[C@H](O)[C@@H](CO)O[C@H]1n1ccc(N)nc1=O ?
Methyltransferases: inactive

What do the screens show for `O=S(=O)(c1ccc2[nH]c3c(c2c1)CCCC3)N1CCc2ccccc21`?
Methyltransferases: inactive

What do the screens show for `COc1cc(CN2CCN(c3noc(C(C)C)n3)CC2CCO)cc(OC)c1` (stereo not drawn)?
Methyltransferases: inactive

Results for CN(C)S(=O)(=O)N1[C@@H]2CC[C@H]1CC(NC(=O)c1ccc(F)cc1)C2 (stereo partly drawn) ?
Methyltransferases: inactive

Results for CCCn1c(=O)c2ccc(Cl)cc2n2c(SCC(=O)Nc3ccccc3Cl)nnc12 ?
Methyltransferases: inactive

Results for C/C1=C\C[C@H](O[C@@H]2O[C@H](CO)[C@@H](O)[C@H](O)[C@H]2O)/C(C)=C/[C@H]2OC(=O)[C@H](C)[C@@H]2CC1 ?
Methyltransferases: inactive

What do the screens show for `CN1C(=O)c2cc(C(=O)NCCCN3CCc4ccccc4C3)nn2CC1(C)C(=O)NC1CCCC1` (stereo not drawn)?
Methyltransferases: inactive

What do the screens show for `COc1ccc(OC)c(S(=O)(=O)N2CCC3(CCC3N3CCOCC3)CC2)c1` (stereo not drawn)?
Methyltransferases: inactive
